The values below come from PubChem BioAssay.
Note: test concentration not given here.

A short description of one assay: basal RPMI8226 mitochondrial membrane potential changes, profiling panel, cell-based, JC-1 fluorescence, 24 h, 100 nL compound (AID 1169). The note with it: RPMI8226 myeloma, JC-1 mitochondrial potential fluorescence, higher = more signal.
Consider `CCOC(=O)C1=CC[C@@H](c2cccc(Cl)c2)N(S(=O)(=O)c2ccc(C)cc2)[C@H]1c1ccc(C#N)cc1`, for which the z-score is -0.62. Consider `CCCNC(=O)[C@@]1(C)c2ccccc2C(=O)N(Cc2cc(C(F)(F)F)cc(C(F)(F)F)c2)[C@H]1c1ccc(CO)cc1`, for which the z-score is -0.0935.

The compound `COC(=O)c1c2oc(c1C(=O)OC)C(=O)N[C@H](Cc1ccccc1)Cn1nncc1C1(CCCCC1)NC(=O)N[C@H](CO)CC2` displayed a z-score of -0.65. Still for that read-out and setting: as for `CN(C)CCCC[C@@H]1NC(=O)[C@@H]2C[C@H](C(=O)NCc3ccc(F)cc3)[C@H](c3cccc(OCCO)c3)N2C1=O`, the figure is 0.46; as for `COc1ccc([Si](C)(C)[C@@H]2[C@@H](CCn3cc([C@H](O)c4ccccc4)nn3)O[C@]3(C(=O)N(C)c4ccccc43)[C@H]2C)cc1`, -0.866.

The nature of a further assay: basal MM1S mitochondrial membrane potential changes, profiling panel, cell-based, JC-1 fluorescence, 24 h, 100 nL compound (AID 1170). Particulars: higher = more signal.
As to `COc1ccc(C#Cc2ccc3c(c2)[C@]2(C(=O)N3)[C@H](C(=O)N3CCN(c4ncccn4)CC3)[C@H]3C(=O)O[C@H](c4ccccc4)[C@H](c4ccccc4)N3[C@@H]2c2ccc(O)cc2)cc1`, the z-score was -0.427. `CCCC[C@H]1C[C@@H]1[C@@H]1N(P(=O)(c2ccccc2)c2ccccc2)[C@](CO)(c2ccccc2)CC12CC2` came in with a z-score of -2.86. Compound `O=C(N1CCCCC1)[C@]1(CCS(=O)(=O)c2ccccc2)N=C(c2ccc(OCCCO)cc2)O[C@@H]1c1ccccc1` displayed a z-score of -0.751.

As for `OCCCc1cc[n+](Cc2cccc(OC(F)(F)F)c2)cc1`, the z-score is -0.978. On the same count and under the same terms, as for `COc1ccc([Si](C)(C)[C@H]2[C@H](CC(=O)N3CCC[C@H]3CO)O[C@@]3(C(=O)N(Cc4cccc(N5CCC5=O)c4)c4ccccc43)[C@@H]2C)cc1`, the figure is 0.619; as for `CCCNC(=O)[C@@]1(c2ccc([N+](=O)[O-])cc2)CC(=O)N(CC23CC4CC(CC(C4)C2)C3)[C@@H]1c1ccc(CO)cc1I`, -2.18; as for `CCCNC(=O)[C@@]1(C)c2ccccc2C(=O)N(Cc2cc(F)cc(C(F)(F)F)c2)[C@H]1c1ccc(CO)cc1`, -0.749. In the case of `C=C[C@H](C)[C@H](OC(=O)Nc1ccc(OC)cc1)c1ccc(O)c2ccccc12`, the z-score is -2.07. On to `O=c1cccc(-c2ccccc2)o1`, for which the z-score is -0.435. Compound `CC1CC/C=C\[C@H]2OC34C=CCN(Cn5nnc6ccccc65)C(=O)[C@H]3N(CCCO)C(=O)[C@@H]4C2C(=O)O1` (stereo partly drawn) registered a z-score of 0.638. Same read-out and setting: as for `COc1ccc(C#Cc2ccc3c(c2)[C@]2(C(=O)N3)[C@H](c3ccc(OCCO)cc3)N3[C@H](c4ccccc4)[C@H](c4ccccc4)OC(=O)[C@H]3[C@@H]2C(=O)Nc2nc3ccccc3s2)cc1`, the figure is -1.71; as for `C=C(C(=O)CC[C@H](OC(=O)c1cccnc1)c1ccccc1OCCO)C(C)C`, -0.477; as for `C=CC[C@@]1(C(=O)NCCN2CCOCC2)N=C(c2ccc(OCCCO)cc2)O[C@@H]1c1ccccc1CN=[N+]=[N-]`, -0.029.

For `C=CCOC(=O)[C@H]1[C@@H]2C(=O)O[C@@H](c3ccccc3)[C@@H](c3ccccc3)N2[C@@H](c2ccc(OCCOC(=O)[C@@H]3C[C@@H]4C(=O)NCC(=O)N4[C@@H]3c3ccc(O)cc3)cc2)[C@]12C(=O)Nc1ccc(I)cc12`, the z-score was -1.1.

Take `CCOC(=O)C[C@H]1[C@H](OC(=O)c2ccc(C(=O)c3ccccc3)cc2)[C@@H](NC(=O)c2ccc3ccccc3n2)c2cc(OCCCO)ccc2N1C(=O)c1ccc2ccccc2n1`: the z-score was determined as 0.215. Same read-out and setting: to `C=CCC(OC(C)=O)[C@@H]1[C@@H](N(Cc2ccc(-c3cccc(C(F)(F)F)c3)o2)C(=O)Cc2ccc(OC)cc2)c2cc(OCCCO)ccc2N1C(=O)Cc1ccc(OC)cc1` (stereo partly drawn) belongs -0.757.

The compound `C=CCC(OC(C)=O)[C@@H]1[C@@H](N(Cc2ccc(-c3ccccc3)cc2)C(=O)c2ccc(C)cc2)c2cc(OCCCO)ccc2N1C(=O)Cc1ccc(OC)cc1` (stereo partly drawn) showed a z-score of -0.496. On the same count and under the same terms, to `C=C(COC)C(=O)CC[C@@H](OC(=O)c1ccccc1-c1ccccc1C(=O)O)c1ccc(CO)o1` belongs -0.857; to `CN(C)CCCC[C@@H]1NC(=O)[C@@H]2C[C@H](C(=O)NCCCCCN)[C@H](c3ccc(O)cc3)N2C1=O`, -0.592. Same read-out and setting: to `CN(C)CCCN1C(=O)[C@@]2(c3ccc([N+](=O)[O-])cc3)CC(=O)N(C3CCCCC3)[C@@H]2c2ccc(CO)cc21` belongs -0.725; to `O=C1C2C=CC(C(O)c3cccc4ccccc34)N(n3cnnc3)C2C(=O)N1Cc1ccccc1` (stereo not drawn), -0.0153; to `COCCCNC(=O)[C@]1(Cc2ccccc2N=[N+]=[N-])N=C(c2ccc(OCCCO)cc2)O[C@@H]1c1ccccc1CN=[N+]=[N-]`, -0.495.

`C=C(COC)C(=O)CC[C@H](OC(=O)c1cccnc1)c1ccccc1OCCO` displayed a z-score of -2.25.
